Source: PubChem BioAssay AID1159580 (chemical genetic matrix, 2015)
Values joined by “and” are separate entries in the source; they are usually repeats but may differ in a detail not shown here. Equal entries are not always repeated. Among all 5,500 compounds or so, about 2,000 (36%) were called active. Inconclusive results (about 18%) are left out. No stated cut-off is given here; in the data, active means normalized growth mostly below about 0.91 (no sharp cut-off); inconclusive means no clear call, values can overlap the other calls; inactive means mostly above about 0.92. Some of the results follow.

Assay: chemical genetic growth profiling, strain panel (AID 1159580);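 further: tested at 20 µM; growth read once vehicle control cultures reached saturation at 30 °C; 1 = growth at the plate median or of vehicle wells; lower values mean less growth of the strain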
Conditions: S. cerevisiae deletion strains, growth OD

Measured: normalized growth

CN1CCN(C2=Nc3ccccc3Oc3ccc(Cl)cc32)CC1
inactive: locus YAL013W, strain DEP1, active compounds read low 0.995 and 0.98 | locus YAL021C, strain ccr4, active compounds read low 0.981 | locus YAL026C, strain drs2, active compounds read low 0.984 | locus YAL030W, strain snc1, active compounds read low 1 | locus YAL040C, strain CLN3, active compounds read low 0.979 | locus YBL061C, strain skt5, active compounds read low 0.982 | locus YBR009C, strain hhf1, active compounds read low 1.01 | locus YBR021W, strain FUR4, active compounds read low 1.01 | locus YBR023C, strain chs3, active compounds read low 1 | locus YBR171W, strain sec66, active compounds read low 0.964 | locus YBR229C, strain ROT2, active compounds read low 0.953 | locus YBR231C, strain swc5, active compounds read low 0.988 | locus YBR279W, strain paf1, active compounds read low 0.987 | locus YCL011C, strain gbp2, active compounds read low 0.978 | locus YCL016C, strain dcc1, active compounds read low 1 | locus YCL029C, strain bik1, active compounds read low 0.994 | locus YCL061C, strain MRC1 (second series), active compounds read low 0.992 | locus YCL061C, strain MRC1, active compounds read low 0.989 | locus YCL069W, strain vba3, active compounds read low 0.999 | locus YCR088W, strain abp1, active compounds read low 0.993 | locus YDL005C, strain med2, active compounds read low 0.972 | locus YDL035C, strain GPR1, active compounds read low 0.988 | locus YDL040C, strain nat1, active compounds read low 0.97 | locus YDL074C, strain BRE1, active compounds read low 0.997 | locus YDL101C, strain DUN1, active compounds read low 0.989 | locus YDL134C, strain PPH21, active compounds read low 0.979 | locus YDL185W, strain tfp1, active compounds read low 0.992 | locus YDL192W, strain arf1, active compounds read low 0.991 | locus YDR001C, strain nth1, active compounds read low 0.967 | locus YDR069C, strain doa4, active compounds read low 0.969 | locus YDR101C, strain arx1, active compounds read low 0.994 | locus YDR137W, strain rgp1, active compounds read low 1.01 | locus YDR150W, strain NUM1, active compounds read low 0.991 and 1.02 | locus YDR159W, strain sac3, active compounds read low 0.972 | locus YDR162C, strain NBP2, active compounds read low 1.01 | locus YDR195W, strain ref2 0.948 | locus YDR297W, strain sur2, active compounds read low 0.99 | locus YDR318W, strain mcm21, active compounds read low 0.977 | locus YDR334W, strain swr1, active compounds read low 0.947 | locus YDR335W, strain msn5, active compounds read low 0.982 | locus YDR363W, strain ESC2, active compounds read low 0.928 | locus YDR388W, active compounds read low 0.994 | locus YDR392W, strain spt3, active compounds read low 1.05 | locus YDR502C, strain sam2, active compounds read low 0.986 | locus YEL003W, strain gim4, active compounds read low 0.976 | locus YEL037C, strain rad23, active compounds read low 0.998 | locus YEL061C, strain CIN8 (second series), active compounds read low 0.97 | locus YEL061C, strain CIN8, active compounds read low 0.997 | locus YER002W, strain NOP16, active compounds read low 0.974 | locus YER015W, strain faa2, active compounds read low 0.996 | locus YER016W, strain bim1, active compounds read low 1 | locus YER110C, active compounds read low 0.985 | locus YER111C, strain swi4, active compounds read low 0.998 | locus YER155C, strain BEM2 (second series), active compounds read low 0.985 | locus YER155C, strain BEM2, active compounds read low 0.996 | locus YER167W, strain BCK2, active compounds read low 0.988 | locus YFR010W, strain ubp6, active compounds read low 1.01 | locus YGL078C, strain dbp3, active compounds read low 1 | locus YGL086W, strain mad1, active compounds read low 0.974 | locus YGL167C, strain pmr1, active compounds read low 0.984 | locus YGL173C, strain kem1, active compounds read low 1.01 | locus YGL227W, strain vid30, active compounds read low 0.956 | locus YGL240W, strain doc1, active compounds read low 1.02 | locus YGL248W, strain PDE1, active compounds read low 0.963 | locus YGL253W, strain hxk2, active compounds read low 0.982 | locus YGR078C, strain PAC10, active compounds read low 1.02 and 0.994 | locus YGR135W, strain pre9, active compounds read low 0.981 | locus YGR229C, strain SMI1, active compounds read low 0.983 | locus YGR252W, strain gcn5, active compounds read low 0.956 | locus YHR013C, strain ard1, active compounds read low 0.974 | locus YHR027C, strain rpn1, active compounds read low 0.966 | locus YHR030C, strain SLT2, active compounds read low 0.987 and 1.04 | locus YHR079C, strain IRE1 (second series), active compounds read low 0.99 | locus YHR079C, strain IRE1, active compounds read low 1.06 | locus YHR094C, strain hxt1, active compounds read low 0.991 | locus YHR129C, strain ARP1, active compounds read low 0.991 | locus YHR142W, strain chs7, active compounds read low 0.956 | locus YHR200W, strain rpn10, active compounds read low 0.987 | locus YIL066C, strain RNR3, active compounds read low 0.971 | locus YIL073C, strain SPO22, active compounds read low 0.989 | locus YIL125W, strain kgd1, active compounds read low 0.992 | locus YIR030C, strain dcg1, active compounds read low 0.991 | locus YJL092W, strain hpr5, active compounds read low 0.978 | locus YJL095W, strain BCK1 (second series), active compounds read low 0.964 | locus YJL095W, strain BCK1, active compounds read low 0.981 and 1.03 | locus YJL115W, strain asf1, active compounds read low 0.926 | locus YJL129C, strain trk1, active compounds read low 0.971 | locus YJL134W, strain LCB3, active compounds read low 0.992 | locus YJL154C, strain vps35, active compounds read low 0.97 | locus YJL164C, strain tpk1, active compounds read low 0.998 | locus YJL166W, strain qcr8, active compounds read low 0.975 | locus YJL168C, strain set2, active compounds read low 0.991 | locus YJL187C, strain SWE1 (second series), active compounds read low 0.983 | locus YJL187C, strain SWE1, active compounds read low 0.99 | locus YJR043C, strain POL32, active compounds read low 1.01 | locus YJR066W, strain TOR1, active compounds read low 0.931
